# Source: PubChem (National Center for Advancing Translational Sciences (NCATS))
# Pf Dd2 growth: inhibitors of Plasmodium falciparum Dd2 growth | Potency, µM (doses to about 28.9 µM), inactives show at the top dose activity, negative = inhibition, most hits filed as inhibitors | P. falciparum Dd2 growth, SYBR Green, 72 h | actives 4.3% (n = 120,000) | AID 1347417; active means well fitted inhibition curve with a large enough effect;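 further: plate controls were DMSO vehicle for no effect and reference drug for full effect; nearly all actives have a fitted effect of over 65% in size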
#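 Infected erythrocytes (Dd2, 0.3% parasitemia, 2.5% hematocrit final) are added to compound in RPMI-1640/Albumax II medium, grown 72 h at 37C in low oxygen, then lysed with saponin/Triton-X containing SYBR Green and read by fluorescence.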
# The depositor's hits bear a star; i = inactive; [ ] = dose if it differs, or a comment. The sample as a whole holds a higher share of hits than the screen did. Potency means the concentration at half of the fitted maximal effect.
SMILES,Pf Dd2 growth
Cc1cccc(Cn2c(SCc3ccc(C(=O)NC4CCCC4)cc3)nc3cccnc32)c1,-26.1%
CCOc1ccc(NC(=O)C(NS(=O)(=O)c2cccc3nsnc23)c2ccccc2)cc1 (configuration not stated),21.8%
CN1c2cc(C(=O)Nc3cccc(F)c3)ccc2C(=O)N2CCCCC21 (configuration not stated),-11.4%
CCOc1ccc(Cn2c(CNS(=O)(=O)c3c(C)cc(C)cc3C)nc3cccnc32)cc1,i
CC(C)n1cc(-c2nc3cc(S(=O)(=O)N4CCCC4)ccc3n2C)cn1,-4.7%
COc1ccc(C(CNC(=O)c2ccc(F)cc2)N2CCCC2)cc1 (configuration not stated),-3.7%
COCCOc1ccc2c(n1)CCN(C(=O)c1ccccn1)C2,-15.2%
CCc1cc(C(=O)NCc2ccc(F)cc2)no1,8.4%
O=C(CSc1nnc(-c2ccc([N+](=O)[O-])cc2)o1)Nc1ccccc1,12.1%
CC(C)c1nncn1C1CCN(S(=O)(=O)Cc2ccccc2F)CC1,-5.2%
Cc1oc(-c2cccc(C(F)(F)F)c2)nc1CN1CCCC(CO)C1 (configuration not stated),11.2µM*
CCNc1ncc(C(=O)N2CCC(O)(CN3CCOCC3)C(C)(C)C2)cn1 (configuration not stated),2.6%
O=C(c1cc2ccc3cccnc3c2[nH]1)N1CCN(c2ccccc2)CC1,i
CC(C)N(C(=O)Cn1cc(S(=O)(=O)Cc2ccc(Cl)cc2)c2ccccc21)C(C)C,i[5.79 µM]
COc1ccc(C2Cn3nnc(C(=O)N4CCC(C(=O)NC(C)c5ccccc5)CC4)c3CO2)cc1 (configuration not stated),-22.5%
COc1ccc(NC(=O)N2CCc3c([nH]c4ccc(OC)cc34)C2c2ccc(OC)cc2)cc1 (configuration not stated),4.47µM*
Cc1ccccc1-c1cnc2[nH]cc(CC(=O)NCCN3CCOCC3)c2c1,-29.7%[44.1 µM]
COc1ccc(-c2n[nH]c3c2C(c2ccc(Cl)cc2Cl)NC3=O)cc1 (configuration not stated),-25.4%
Cc1noc(C)c1CC(=O)N1CCC(Cc2noc(C3CC3)n2)C1 (configuration not stated),-15.5%
Cc1noc(C2CC3(CCN(C(=O)CCC4CCCC4)CC3)CN2C)n1 (configuration not stated),4.47µM*
CC1=C[C@@H](CNC(=O)c2ccc(F)cc2)[C@H](C(C)C)C[C@H]1CC(=O)N1CCN(C)CC1,-13.3%[44.1 µM]
CC(C)CCN(C1CCOCC1)C1CCN(C(=O)c2ccncc2)CC1,-14.8%
CCC1=NS(=O)(=O)c2cc(NC(C)=O)ccc2N1CC(C)C,-3.7%
CC(C)C(=O)N1CCCCCC1c1nnc(-c2ccccc2)o1 (configuration not stated),i
O=C1Nc2ccccc2CC12CCN2Cc1ccc(OC(F)(F)F)cc1 (configuration not stated),-20.3%
SMILES,Pf Dd2 growth
Clc1ccc2nc(-c3ccc(N4CCOCC4)cc3)c(Nc3ccccc3)n2c1,-28.8%
CC(=O)N1CCCC2(C1)CN(C)c1ccc(C(=O)NCC3CC3)cc12 (configuration not stated),-16.8%[44.1 µM]
O=C(Nc1ccc(Br)cc1)C1CCN(c2cnccn2)CC1,14.4%
CCC(=O)N(C1CCOCC1)C1CCN(Cc2ccc(C)o2)CC1,18.3%
CC(=O)c1ccc(NC(=O)C2Cc3ccccc3N2C(=O)c2ccccc2)cc1 (configuration not stated),18.5%
COC(=O)[C@H](Cc1ccc(OC)cc1)NC(=O)[C@@H]1CNCCN1S(C)(=O)=O,-13.2%[44.1 µM]
O=C(CCCc1ccc(F)cc1)N[C@@H]1CCOC[C@H]1Oc1ccccn1,-4.3%
Cc1nc(N2CCN(C(=O)Cc3ccccc3Cl)CC2)cc(C(F)(F)F)n1,-17.9%
COC[C@H]1CCCN1Cc1nc(C2(O)CCN(C(=O)Nc3ccc(F)cc3)CC2)cs1,-20.8%
Cc1cccc(C(=O)NCCC2CCN(C(=O)Nc3ccc(F)cc3)CC2)c1,-17.9%
O=C(CCCn1c(=O)[nH]c2ccccc2c1=O)NCc1ccccc1Cl,-18.5%
Cc1c(Cl)cccc1NC(=O)CCS(=O)(=O)c1ccc(Br)s1,16.6%
CC1CCN(c2nc3c(S(=O)(=O)c4ccc(Cl)cc4)nnn3c3ccsc23)CC1,22.4%
Cc1nnc(NC(=O)CSc2nnc3c(n2)[nH]c2ccccc23)s1,-8.8%
Cc1cc(Cl)ccc1S(=O)(=O)NCCn1c(C)cnc1C1CCC1,6.31µM*
Cc1cn2nnc(C(=O)NC3CCCCCCC3)c2c(=O)[nH]1,7.94µM*
CCOc1ccccc1CNC(=O)CCCn1c(=O)c2cccn2c2cccnc21,-20.0%
CN(Cc1nc(COc2ccccc2)no1)CC1(N2CCOCC2)CCCCC1,8.91µM*
COc1ccc(OC)c(NC(=O)Cn2ccn(-c3ccc(F)cc3)c(=O)c2=O)c1,57.1%
O=C(NC1CCN(c2cc(-c3ccc(F)cc3)[nH]n2)C1)c1cc(Cl)ccc1F (configuration not stated),i
COCC(=O)NC1CCN(c2ccccc2)C1=O (configuration not stated),7.3%
COC(=O)c1c(Oc2ccc(Br)cc2)nnc(-c2ccccc2)c1-c1ccccc1,10.9%
CCOC(=O)C1CCN(C(=O)C2CCN(c3nnc(C)c4c(C)n(-c5ccccc5)nc34)CC2)CC1,3.16µM*
Cc1ccc(C(=O)N[C@H](c2ccc(F)cc2)C2CC(O)C2)cc1N1CCNC1=O (some centres not stated),6.7%
CN(C)CCNC(=O)c1nc2nc(-c3ccccc3)c(-c3ccccc3O)cc2n1C,5.62µM*
SMILES,Pf Dd2 growth
CCC1=C(C(=O)OC)C(c2ccccc2)N2C(CC(=O)NCc3cccc(F)c3)=CSC2=N1 (configuration not stated),3.98µM*
CCN1CCC2(Cc3ccccc3CN(C(=O)Cc3ccc(OC)cc3)C2)C1 (configuration not stated),8.91µM*
Cn1c(SCC(=O)Nc2nc3ccccc3s2)ncc(C(=O)Nc2ccccc2)c1=O,21.7%
COCCCNC(=O)c1ccc(Cn2c(SCc3cccc(C)c3)nc3cccnc32)cc1,i
CC(=O)c1ccc(N2CCN(C(=O)CCCn3c(=O)[nH]c4ccsc4c3=O)CC2)cc1,i
CCOC(=O)c1cc(-c2ccc(C)cc2)n(CC(=O)Nc2ccc(OC)c(Cl)c2)c1C,-0.4%
Cc1nc(CC2CCN(c3nccc(-c4cccnc4)n3)CC2)no1,-11.5%
O=C(c1ccc(C(F)(F)F)cc1)N1CCC2(CC1)CC(O)CCO2 (configuration not stated),0.9%
COCCc1nn2c(=O)cc(COC(=O)c3ccc(C(C)(C)C)cc3)nc2s1,14.1µM*
CNc1ccc(-c2noc([C@@H]3CCCN3Cc3cccc(OC)c3)n2)cn1,-7.9%[44.1 µM]
CC(C)N1CC2CCC(C1)N2Cc1cccc(Cl)c1,-5.1%[44.1 µM]
O=S(=O)(c1cccc(F)c1)N1CCC(OC2CCN(Cc3ccccc3)CC2)CC1,2.82µM*
CC[C@H]1CN2CC[C@H]1C[C@@H]2CNC(=O)C1CCCCC1,i
CCCCCC(=O)N[C@H]1C[C@@H](Cc2cc(COC(=O)CCCCC)on2)C1(C)C,-5.7%[44.1 µM]
Cc1cnn(CCC(=O)N[C@@H]2CN(C)C[C@H]2CN(C)C)c1,12.1%
COc1cccc(CNC(=O)[C@@H]2C[C@@H](O)CN2C2CCN(C(=O)c3ccncc3)CC2)c1,-19.3%
N#Cc1ccc(CN2CCC3(CC2)NCc2ccccc2NC3=O)cc1,51.4%
